Results filed as inconclusive are left out. Calls of active or inactive are those of the source. Calls come from the whole dose curve.
Test: qHTS Assay for Lipid Storage Modulators (AID 1519); for activity change, negative = inhibition: % is set by controls: 0 for no effect and ±100 for the full control effect
Settings: Drosophila S3 cells, BODIPY lipid droplet/cell ratio, laser cytometry, cells loaded with oleic acid
Description: NIH Molecular Libraries Probe Production Centers Network [MLPCN]
NIH Chemical Genomics Center [NCGC]
Assay Submitter (PI): Beller, Mathias; Max-Planck-Institut fur Biophysikalische Chemie
NCGC Assay Overview: Storing lipids as a reservoir for energy or the anabolism of elementary metabolites is a common feature of probably all cells and is conserved from bacteria to humans. The universal cellular lipid storage organelle is the so-called lipid storage droplet (LD). Although ubiquitous, LDs share a simple structure composed of a hydrophobic core that harbors the storage lipids, which is shielded by a droplet-specific phospholipid monolayer to which proteins are attached. The current model of LD biogenesis involves an incorporation of the lipid core into the membrane leaflets of the endoplasmic reticulum (ER) followed by a subsequent budding-like maturation of a LD, which ultimately pinches off. Once released, LD volume can increase by localized lipogenesis or fusion of existing droplets. Storage lipids are re-mobilized enzymatically by lipase activity. Lipase regulation in the adipocyte is heavily studied and involves multiple components including catecholamine signaling, the LD-associated proteins Perilipin and comparative gene identification-58 (CGI-58) and at least two lipases named hormone sensitive lipase (HSL) and adipocyte triglyceride lipase (ATGL). LD regulation outside of the adipocyte is poorly understood and only few components are known. However, there is an urgent need to learn more about ectopic fat depots as mislocalized storage of lipids, for example in the liver or muscle, is an eminent health problem associated with insulin resistance or the metabolic syndrome. We developed a laser-scanning cytometer assay to enable 1,536-well screening and combined the results of the small molecules screen with an RNAi database based on lipid storage.
NCGC Assay Protocol Summary:
We dispensed 4 uL of cells at 1.25 x 10^6 cells/mL into LoBase Aurora COC 1,536-well plates (black walled, clear bottom) with a bottle-valve solenoid-based dispenser (Aurora) to obtain 5,000 cells/well. Triacsin C (Sigma-Aldrich T-4540), an inhibitor of long-chain fatty acyl CoA synthetase that blocks synthesis of triglycerides, was used as a positive control for lipid under-storage. A total of 23 nL of compound solution of different concentrations were transferred to the assay plates using a Kalypsys pin tool equipped with a 1,536-pin array containing 10-nL slotted pins (FP1S10, 0.457-mm diameter, 50.8 mm long; V&P Scientific). One microliter of oleic acid (400 uM) was added, and the plate was lidded with stainless steel rubber gasket lined lids containing pinholes. […] Fluorescence was detected by excitation of the fluorophores with a 488-nm laser on an Acumen Explorer (TTP Lab Tech). The total intensity in channel 1 (500-530 nm) reflected lipid droplet accumulation. […] The ratio of the total intensity in PMT channel 1 over total intensity of channel 3 was also calculated. Percent activity was computed relative to an internal control (100% inhibited lipid droplet deposition due to the presence of 20 uM Triacsin C), which was added to 32 wells/plate.

[1] = measured here: cell count channel max response
[2] = measured here: lipid channel max response

SMILES	activity change, negative = inhibition (at 25.7 µM (top of the series))	max response [1] [%]	max response [2] [%]	activity change, negative = inhibition (at 57.5 µM (top of the series))
N[C@H]1C[C@H]1c1ccccc1	-0.294% (inactive)	5.35	3.84	–
C/C=C1\C[N@@+]2(C)CC[C@@]34C(=C(C=O)[C@H]1C[C@H]32)Nc1ccccc14	-2.98% (inactive)	-3.08	-5.51	–
CN(C)[C@@H]1C(=O)C(C(N)=O)=C(O)[C@]2(O)C(=O)C3=C(O)c4c(O)cccc4[C@@](C)(O)[C@H]3[C@H](O)[C@@H]12	-0.12% (inactive)	-12.1	-10.8	–
C[C@H]1CN(C2CCC(C#N)(c3ccc(F)cc3)CC2)CC[C@@]1(C(=O)O)c1ccccc1 (some centres not stated)	-3.1% (inactive)	-19.6	-20.8	–
CC1O[C@@H](OC2CC[C@@]3(C=O)C4CC[C@]5(C)C(C6=CC(=O)OC6)CC[C@@]5(O)C4CC[C@]3(O)C2)C(O)C(O)C1O (some centres not stated)	–	-0.564	4.22	2.77% (inactive)
N#Cc1ccc(CN2CC[C@@]3(CCCNC3)C2)cc1	–	16.6	21.9	2.19% (inactive)
CC(C)(C)C(=O)C(Oc1ccc(Cl)cc1)n1cncn1 (configuration not stated)	–	5.9	16.7	7.2% (inactive)
COc1cc(OC)c2c(c1)OC(c1ccc(OC)c(OC)c1)C(O)C2 (configuration not stated)	–	10.1	29.4	10.8% (inactive)
c1cc2c(cc1C1OC[C@@H]3C(c4ccc5c(c4)OCO5)OCC13)OCO2 (some centres not stated)	–	12.5	26	7.47% (inactive)
CN1CCCC2(CCN(C(=O)Oc3ccccc3)CC2)C1	–	1.15	-1.11	-5.13% (inactive)
C[C@@]12CCC(Cl)C[C@H]1CCC1C2CC[C@]2(C)C(=O)CCC12 (some centres not stated)	–	9.07	21.6	8.24% (inactive)
CN1CC[C@@]2(CCCN(C(=O)c3csnn3)C2)C1	–	-13.7	-16.8	-3.58% (inactive)
CC1=CCCC2C1(C)CCC(C)C2(C)CC/C(C)=C/C[n+]1cn(C)c2c(N)ncnc21 (configuration not stated)	–	2.19	13.1	6.88% (inactive)
NC(Cn1ccc(=O)[nH]c1=O)C(=O)O (configuration not stated)	–	-18.2	-23.6	-1.49% (inactive)

Reference: PubChem BioAssay (NCATS)
